Among the data in PubChem BioAssay (Tox21) are Potency and outcome values, retold here.

“And” between values parts separate entries of the source, which are not always exact repeats. Identical values can stand only once. Results filed as inconclusive are left out. Some structures have more than one record in an assay (separate samples or runs), and their calls can disagree. The source made the active and inactive calls. Unless noted, calls come from the whole dose curve; as a rule, active = well fitted curve in the direction sought with a large enough effect in the repeat runs; inconclusive = weak or mixed curves; inactive = no such curve, though single readings can be large; an effect the other way counts as inactive or inconclusive.

Assay [1] in a line: qHTS assay to identify aromatase inhibitors - cell viability counter screen (AID 743084).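 Note: cells stimulated with testosterone during compound exposure; nearly all actives have a fitted effect of over 55% in size.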
Assay [2] deals with Aryl hydrocarbon receptor (Homo sapiens) (UniProt P35869). In words: qHTS assay to identify small molecule that activate the aryl hydrocarbon receptor (AhR) signaling pathway (AID 743085).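 Note: HG2L7.5c1 human HepG2 liver cells with stably integrated DRE-driven firefly reporter; series mostly up to about 70 µM; nearly all actives have a fitted effect of over 15% in size.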 In outline:
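Steps: seed HepG2-AhR-luc cells; allow 5 h at 37C; pin-transfer test compound or vehicle; incubate 24 h at 37C; add viability dye (30 min, 37C) and read fluorescence; add luciferase substrate (30 min, RT) and read luminescence.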
(In qHTS, concentration-response curves come from the screen itself.)

The nature of assay [3]: qHTS assay to identify small molecule that activate the aryl hydrocarbon receptor (AhR) signaling pathway - cell viability counter screen (AID 743086).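 Note: HepG2 liver cells carrying the AhR DRE luciferase reporter; series mostly up to about 70 µM; nearly all actives have a fitted effect of over 45% in size.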 In outline:
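HepG2-AhR-luc (HG2L7.5c1) cells, 4000/well, treated 24 h at 37 C with compound; viability measured as CellTiter-Fluor fluorescence after 30 min in the same wells as the luciferase read.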

Assay [4] has as its target Peroxisome proliferator-activated receptor gamma (Homo sapiens) (UniProt P37231). In words: qHTS assay to identify small molecule agonists of the peroxisome proliferator-activated receptor gamma (PPARg) signaling pathway (AID 743094; active = well fitted activation curve with a large enough effect in the signal ratio in the repeat runs, not every such curve was filed as active; the % refers to the signal ratio). In outline: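 Agonism was assessed in a beta-lactamase reporter system, HEK293H cells with a stably integrated UAS-bla construct under PPARg control; the 17 h treatment at 37C preceded a 1 h room-temperature FRET substrate read.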

Assay [5] has the same target. The assay can be described thus: qHTS assay to identify small molecule antagonists of the peroxisome proliferator-activated receptor gamma (PPARg) signaling pathway (AID 743191; calls by dose curve; note: series mostly up to about 63 µM; nearly all actives have a fitted effect of over 30% in size). In outline:
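GeneBLAzer PPARg UAS-bla HEK293H cells, 5 h post-plating, exposed to compounds 17 h at 37C. LiveBLAzer B/G FRET substrate added for 1 h at room temperature; beta-lactamase reporter read by fluorescence intensity.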

Assay [6] is described as follows: qHTS assay to identify small molecule antagonists of the peroxisome proliferator-activated receptor gamma (PPARg) signaling pathway - cell viability counter screen (AID 743194). Note: nearly all actives have a fitted effect of over 55% in size. In outline:
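Cytotoxicity counter screen in PPARg-bla HEK293H cells, same wells as reporter assay. Compounds plus 50 nM rosiglitazone (final) for 17 h at 37 C, then viability read by CellTiter-Glo luminescence.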

A short description of assay [7]: qHTS assay for small molecule agonists of the antioxidant response element (ARE) signaling pathway (AID 743202; active = well fitted activation curve with a large enough effect in the signal ratio in the repeat runs, not every such curve was filed as active; the % refers to the signal ratio; note: potency is the fitted concentration of half-maximal effect). The method in brief: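 HepG2 ARE-bla cells; 16 h treatment at 37 C; FRET-based beta-lactamase fluorescence read after 2 h substrate incubation at room temperature.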
The nature of assay [8]: qHTS assay for small molecule agonists of the antioxidant response element (ARE) signaling pathway - cell viability counter screen (AID 743203; calls by dose curve; note: nearly all actives have a fitted effect of over 55% in size). In outline: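 ATP content via CellTiter-Glo luminescence served as the viability measure. Cells: ARE-bla HepG2, 2,000 per well. Exposure: 16 hrs, 37C/5% CO2.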
Assay [9] in a line: qHTS assay for small molecule activators of the heat shock response signaling pathway - cell viability counter screen (AID 743209). Note: nearly all actives have a fitted effect of over 50% in size. The method in brief:
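Compounds dissolved in DMSO were added to overnight-plated HSE-bla HeLa cells and left 5 h at 37 C. Cell viability was quantified by luminescence using CellTiter-Glo.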

Assay [10] is described as follows: qHTS assay for small molecule activators of the heat shock response signaling pathway (AID 743210; active = well fitted activation curve with a large enough effect in the signal ratio in the repeat runs, with a control signal flat, not every such curve was filed as active; the % refers to the signal ratio;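 note: HeLa cells with beta-lactamase reporter driven by heat shock elements; series mostly up to about 63 µM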). The method in brief:
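Following overnight attachment, HSE-bla HeLa cells received test compounds for 5 h at 37 C; beta-lactamase activity was then detected via FRET substrate fluorescence.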

Assay [11] is described as follows: qHTS assay to identify small molecule agonists of the peroxisome proliferator-activated receptor delta (PPARd) signaling pathway - cell viability counter screen (AID 743211). Note: nearly all actives have a fitted effect of over 55% in size. The method in brief: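 Viability of GeneBLAzer PPARd UAS-bla HEK293H cells was assessed after 17 h compound incubation at 37C, using CellTiter-Glo reagent added after the reporter read and luminescence recorded 30 min later.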

Assay [12] is described as follows: qHTS assay to identify small molecule antagonists of the peroxisome proliferator-activated receptor delta (PPARd) signaling pathway - cell viability counter screen (AID 743213). Note: nearly all actives have a fitted effect of over 50% in size. In outline: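 Same-well viability: cells pre-incubated 5 h, dosed with compound plus 300 nM L165041, kept 17 h at 37 C, FRET substrate 2 h RT, then CellTiter-Glo 30 min RT and luminescence.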

The nature of assay [13]: qHTS assay to identify small molecule agonists of the farnesoid-X-receptor (FXR) signaling pathway - cell viability counter screen (AID 743218). Note: nearly all actives have a fitted effect of over 45% in size. The method in brief:
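Quantitative HTS counter screen measuring ATP-based viability via CellTiter-Glo luminescence in HEK 293T cells carrying a UAS-driven beta-lactamase reporter, after 16 h compound exposure at 37 C.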

Assay [14] in a line: qHTS assay to identify small molecule antagonists of the farnesoid-X-receptor (FXR) signaling pathway - cell viability counter screen (AID 743221; active = well fitted cell-killing curve with a large enough effect in the repeat runs, not every such curve was filed as active; note: nearly all actives have a fitted effect of over 50% in size). The method in brief:
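Quantitative HTS of the Tox21 10K library run in parallel with the beta-lactamase reporter read. HEK 293T cells carrying a UAS-driven bla reporter got compound and 50 uM CDCA (final) for 16 h; ATP-based luminescence followed.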

In assay [15] the target is Vitamin D3 receptor (Homo sapiens) (UniProt P11473). The assay can be described thus: qHTS assay to identify small molecule agonists of the vitamin D receptor (VDR) signaling pathway (AID 743222; calls by dose curve). In outline: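 Tox21 cell reporter format: VDR-bla line, 16 h compound exposure in 5% CO2 at 37C, then fluorescence intensity after 2 h with LiveBLAzer B/G FRET substrate.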
Sequence of Vitamin D3 receptor (Homo sapiens) (P11473 whole entry, looked up): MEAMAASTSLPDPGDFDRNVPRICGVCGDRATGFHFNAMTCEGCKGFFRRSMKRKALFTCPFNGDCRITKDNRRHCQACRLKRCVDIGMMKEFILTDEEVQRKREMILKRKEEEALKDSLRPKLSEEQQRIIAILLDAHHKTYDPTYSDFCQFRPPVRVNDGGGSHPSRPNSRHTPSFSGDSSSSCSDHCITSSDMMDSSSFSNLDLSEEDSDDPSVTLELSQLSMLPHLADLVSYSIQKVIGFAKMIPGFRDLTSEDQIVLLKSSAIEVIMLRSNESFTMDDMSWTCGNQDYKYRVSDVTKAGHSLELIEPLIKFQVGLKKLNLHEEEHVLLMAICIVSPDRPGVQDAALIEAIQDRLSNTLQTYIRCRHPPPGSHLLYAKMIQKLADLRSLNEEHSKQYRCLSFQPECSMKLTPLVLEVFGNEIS

Assay [16] has as its target Peroxisome proliferator-activated receptor delta (Homo sapiens) (UniProt Q03181). The assay can be described thus: qHTS assay to identify small molecule agonists of the peroxisome proliferator-activated receptor delta (PPARd) signaling pathway (AID 743212; calls by dose curve). In outline: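 Tox21 library screened in GeneBLAzer PPARd UAS-bla HEK293H cells. After compound treatment at 37 C, a FRET-based beta-lactamase substrate was applied for 2 h and fluorescence recorded.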

The target is the same in assay [17]. In words: qHTS assay to identify small molecule antagonists of the peroxisome proliferator-activated receptor delta (PPARd) signaling pathway (AID 743215; active = well fitted inhibition curve with a large enough effect in the signal ratio in the repeat runs, not every such curve was filed as active; the % refers to the signal ratio;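 note: cells stimulated with agonist L165041 at 300 nM final during compound exposure; series mostly up to about 62 µM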). In outline: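 Here, a reporter line (HEK293H, beta-lactamase under a UAS) measures PPARd signaling. Compounds are tested against agonist L165041 at 300 nM final concentration over 17 h at 37 C, with fluorescence read after substrate.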

Assay [18] deals with Bile acid receptor (Homo sapiens) (UniProt Q96RI1). The assay can be described thus: qHTS assay to identify small molecule antagonists of the farnesoid-X-receptor (FXR) signaling pathway (AID 743217; active = well fitted inhibition curve with a large enough effect in the signal ratio in the repeat runs, not every such curve was filed as active; the % refers to the signal ratio). In outline: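 Test compounds are pin-transferred onto FXR-bla HEK 293T cells, then chenodeoxycholic acid is added at 50 uM final. After 16 h at 37 °C, LiveBLAzer B/G substrate is applied for 2 h at room temperature and fluorescence read.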
Sequence of Bile acid receptor (Homo sapiens) (Q96RI1 whole entry, looked up): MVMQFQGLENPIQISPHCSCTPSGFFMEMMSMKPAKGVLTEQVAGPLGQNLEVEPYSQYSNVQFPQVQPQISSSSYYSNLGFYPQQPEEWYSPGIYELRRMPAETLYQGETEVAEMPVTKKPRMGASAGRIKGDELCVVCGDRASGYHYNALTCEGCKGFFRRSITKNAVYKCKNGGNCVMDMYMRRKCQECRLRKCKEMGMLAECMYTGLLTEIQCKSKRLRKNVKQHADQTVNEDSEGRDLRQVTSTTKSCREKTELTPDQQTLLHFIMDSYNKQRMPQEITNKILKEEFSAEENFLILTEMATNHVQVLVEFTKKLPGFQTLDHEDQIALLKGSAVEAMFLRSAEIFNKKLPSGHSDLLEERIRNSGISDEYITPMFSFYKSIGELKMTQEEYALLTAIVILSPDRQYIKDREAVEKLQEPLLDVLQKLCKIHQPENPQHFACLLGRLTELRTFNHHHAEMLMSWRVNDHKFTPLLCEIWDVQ

For assay [19] the target is unchanged. In words: qHTS assay to identify small molecule agonists of the farnesoid-X-receptor (FXR) signaling pathway (AID 743220; active = well fitted activation curve with a large enough effect in the signal ratio in the repeat runs, not every such curve was filed as active; the % refers to the signal ratio). The method in brief:
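FXR-UAS-bla HEK 293T cells carrying a UAS-driven beta-lactamase reporter were plated for 5 h at 37C/5% CO2, then exposed to DMSO-dissolved Tox21 10K compounds for 16 h at 37C. A LiveBLAzer B/G FRET substrate was loaded for 2 h at room temperature before fluorescence reading.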

The target of assay [20] is Vitamin D3 receptor (Homo sapiens) (UniProt P11473). In words: qHTS assay to identify small molecule antagonists of the vitamin D receptor (VDR) signaling pathway (AID 743223; active = well fitted inhibition curve with a large enough effect in the signal ratio in the repeat runs, not every such curve was filed as active; the % refers to the signal ratio). In outline:
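Fluorescence from LiveBLAzer B/G FRET substrate, read after 2 h at room temperature, reflects beta-lactamase reporter activity in VDR-bla cells treated 16 h at 37C with compounds and agonist 1alpha,25-dihydroxyvitamin D3 (3 nM final).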

Sequence of Aryl hydrocarbon receptor (Homo sapiens) (P35869 whole entry, looked up): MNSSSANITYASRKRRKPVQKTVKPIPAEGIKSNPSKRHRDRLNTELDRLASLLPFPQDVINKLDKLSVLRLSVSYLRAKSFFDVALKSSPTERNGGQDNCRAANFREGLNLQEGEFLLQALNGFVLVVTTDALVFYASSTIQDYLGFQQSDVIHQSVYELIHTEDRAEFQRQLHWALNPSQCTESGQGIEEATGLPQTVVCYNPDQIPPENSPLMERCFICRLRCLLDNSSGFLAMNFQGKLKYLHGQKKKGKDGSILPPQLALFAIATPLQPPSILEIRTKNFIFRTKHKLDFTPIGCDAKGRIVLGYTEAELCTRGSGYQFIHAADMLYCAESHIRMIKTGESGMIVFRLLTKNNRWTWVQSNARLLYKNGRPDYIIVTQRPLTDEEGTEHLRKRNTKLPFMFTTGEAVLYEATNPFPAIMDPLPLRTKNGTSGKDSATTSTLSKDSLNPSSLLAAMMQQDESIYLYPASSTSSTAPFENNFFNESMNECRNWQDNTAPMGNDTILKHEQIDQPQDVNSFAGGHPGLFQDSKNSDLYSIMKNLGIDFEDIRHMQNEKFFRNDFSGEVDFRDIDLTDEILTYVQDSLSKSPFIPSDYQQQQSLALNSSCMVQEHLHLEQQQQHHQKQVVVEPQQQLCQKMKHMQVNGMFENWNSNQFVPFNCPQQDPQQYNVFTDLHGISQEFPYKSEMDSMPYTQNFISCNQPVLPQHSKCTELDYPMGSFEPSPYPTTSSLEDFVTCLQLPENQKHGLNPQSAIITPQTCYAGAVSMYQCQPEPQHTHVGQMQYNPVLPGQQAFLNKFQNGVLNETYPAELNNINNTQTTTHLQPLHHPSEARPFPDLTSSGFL
Sequence of Peroxisome proliferator-activated receptor gamma (Homo sapiens) (P37231 whole entry, looked up): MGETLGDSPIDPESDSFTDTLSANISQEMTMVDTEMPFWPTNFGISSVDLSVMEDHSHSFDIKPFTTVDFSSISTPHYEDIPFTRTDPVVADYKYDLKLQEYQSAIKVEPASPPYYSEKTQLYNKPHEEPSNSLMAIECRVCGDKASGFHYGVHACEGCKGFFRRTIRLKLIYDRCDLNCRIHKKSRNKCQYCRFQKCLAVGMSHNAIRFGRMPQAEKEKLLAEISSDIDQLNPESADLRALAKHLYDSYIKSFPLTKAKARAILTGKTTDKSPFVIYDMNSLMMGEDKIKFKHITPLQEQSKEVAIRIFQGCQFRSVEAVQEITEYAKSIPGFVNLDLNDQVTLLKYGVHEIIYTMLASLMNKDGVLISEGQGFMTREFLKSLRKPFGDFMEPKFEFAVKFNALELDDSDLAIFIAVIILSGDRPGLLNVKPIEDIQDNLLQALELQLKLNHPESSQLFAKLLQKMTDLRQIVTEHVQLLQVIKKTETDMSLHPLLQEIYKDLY
Sequence of Peroxisome proliferator-activated receptor delta (Homo sapiens) (Q03181 whole entry, looked up): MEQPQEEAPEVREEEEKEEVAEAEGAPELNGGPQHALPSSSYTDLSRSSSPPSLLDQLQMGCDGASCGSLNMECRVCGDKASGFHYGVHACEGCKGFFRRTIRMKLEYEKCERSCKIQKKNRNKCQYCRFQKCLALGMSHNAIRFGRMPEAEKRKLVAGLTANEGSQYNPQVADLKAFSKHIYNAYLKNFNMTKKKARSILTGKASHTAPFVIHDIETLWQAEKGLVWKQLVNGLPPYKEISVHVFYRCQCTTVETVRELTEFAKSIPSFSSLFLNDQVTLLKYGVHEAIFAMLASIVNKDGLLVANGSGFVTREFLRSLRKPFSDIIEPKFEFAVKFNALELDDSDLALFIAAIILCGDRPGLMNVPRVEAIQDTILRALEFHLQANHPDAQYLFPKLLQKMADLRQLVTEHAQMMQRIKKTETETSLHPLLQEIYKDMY

For the compound `NC(CO)(CO)CO`, the Potency result in assay [1], in [2], in assay [3], in assay [4], in assay [5] and in assay [6] was “inactive” in each case. Moreover, the Potency result in [7], in [8], in assay [9], in assay [11], in [12] and in assay [13] was “inactive” throughout. The Potency result in assay [14] and in assay [15] was “inactive” each time. For the same compound, the call in assay [10] was inactive.

With `CCCCCCCC(=O)OCC(COC(=O)CCCCCCC)OC(=O)CCCCCCC`, the Potency entry in [1], in assay [2], in assay [3], in assay [4], in assay [5] and in assay [6] was “inactive” each time. Moreover, the Potency entry in assay [7], in [8], in assay [9], in [11], in [16] and in [12] was “inactive” each time. Besides, the Potency entry in [17], in [18], in assay [13], in [14], in assay [15] and in assay [20] was “inactive” throughout. The compound was classed as inactive in assay [10] and in assay [19].

For `Cc1cc(C)nc(NS(=O)(=O)c2ccc(N)cc2)n1`, the Potency result in assay [1], in assay [2], in assay [3], in assay [4], in assay [5] and in assay [6] was “inactive” each time. Moreover, the Potency entry in assay [7], in assay [8], in assay [9], in assay [11], in [16] and in assay [12] was “inactive” throughout. The Potency entry in assay [17], in assay [18], in assay [13] and in [14] was “inactive” throughout. The result in assay [10] and in assay [19] was inactive.

Turning to `NC(=O)c1cccnc1`, the Potency result in assay [1], in [2], in [3], in [4], in assay [5] and in assay [6] was “inactive” each time. In addition, the Potency entry in assay [7], in [8], in assay [9], in assay [11], in [16] and in assay [12] was “inactive” each time. Moreover, the Potency result in [17], in assay [18], in assay [13], in [14] and in assay [15] was “inactive” in each case. Also, the call in assay [10] and in [19] was inactive.

Consider `O=C(O)CC(O)C(=O)O` (stereo unspecified), for which the Potency entry in [1], in assay [2], in assay [3], in assay [4], in [5] and in assay [6] was “inactive” throughout. Also, the Potency entry in assay [7], in [8], in assay [9], in assay [11], in assay [12] and in [13] was “inactive” in each case. Besides, the Potency result in [14] and in assay [15] was “inactive” each time. For the same compound, the call in assay [10] was inactive.

Turning to `F[B-](F)(F)F`, the Potency result in assay [1], in assay [2], in assay [3], in assay [4], in assay [5] and in assay [6] was “inactive” in each case. Moreover, the Potency result in assay [8], in assay [9], in assay [11], in assay [12], in assay [13] and in [14] was “inactive” in each case. The Potency result in assay [15] is “inactive”. Besides, the Potency result in [7] is “inactive and 27.6 µM (active)”. For the same compound, the outcome in [10] was inactive.

On to `CC12CCC(CC1)C(C)(C)O2`, for which the Potency result in assay [1], in assay [2], in [3], in assay [4], in assay [5] and in assay [6] was “inactive” each time. The Potency result in [7], in [8], in [9], in assay [11], in assay [16] and in assay [12] was “inactive” throughout. The Potency entry in [17], in assay [18], in assay [13], in assay [14] and in [15] was “inactive” throughout. The compound was called inactive in assay [10] and in assay [19].
